PubChem BioAssay (NCI)
This is part of a sample that, as a whole, favours compounds with a hit. Of some 83,000 tested, about 20% had one in any assay.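 Testing used 96-well plates and a 48-hour single-concentration exposure. Example: -40 means 40% of the starting cells died.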 A number with no mark means an inactive call. The source made the active and inactive calls. How the source made its calls: active means growth percent below 10; inactive means the rest.

How the values were obtained:
Test in all cases: NCI-60 one-dose screen, 48 h (100 = growth as untreated, 0 = no growth, -100 = all killed)
Details in all cases: 10 µM unless noted
SR leukemia = tested on: SR leukemia
RPMI-8226 leukemia = tested on: RPMI-8226 leukemia
OVCAR-8 ovarian = tested on: OVCAR-8 ovarian
OVCAR-5 ovarian = tested on: OVCAR-5 ovarian
OVCAR-4 ovarian = tested on: OVCAR-4 ovarian
SK-OV-3 ovarian = tested on: SK-OV-3 ovarian
IGROV1 ovarian = tested on: IGROV1 ovarian
OVCAR-3 ovarian = tested on: OVCAR-3 ovarian
HS 578T breast = tested on: HS 578T breast
NCI/ADR-RES ovarian = tested on: NCI/ADR-RES ovarian
T-47D breast = tested on: T-47D breast
BT-549 breast = tested on: BT-549 breast
MDA-MB-435 melanoma = tested on: MDA-MB-435 melanoma
SW-620 colon = tested on: SW-620 colon
MCF7 breast = tested on: MCF7 breast
HCT-116 colon = tested on: HCT-116 colon
HCC-2998 colon = tested on: HCC-2998 colon
KM12 colon = tested on: KM12 colon

N#Cc1ccc(O)c(C2=NCC(c3ccc(-c4ccccc4)cc3)O2)c1 (stereo unspecified)
growth (SR leukemia): 23.7%
growth (RPMI-8226 leukemia): 23.8%
growth (OVCAR-8 ovarian): 16.6%
growth (OVCAR-5 ovarian): 38.7%
growth (OVCAR-4 ovarian): -1.03% (active)
growth (SK-OV-3 ovarian): 3.28% (active)
growth (IGROV1 ovarian): 13.7%
growth (OVCAR-3 ovarian): 22.7%
growth (HS 578T breast): 48.9%
growth (NCI/ADR-RES ovarian): 5.24% (active)
growth (T-47D breast): -1.94% (active)
growth (BT-549 breast): 16.3%
growth (MDA-MB-435 melanoma): 26.8%
growth (SW-620 colon): 23.9%
growth (MCF7 breast): 10.3%
growth (HCT-116 colon): 9.12% (active)
growth (HCC-2998 colon): 34.8%
growth (KM12 colon): 16.6%

Cc1cc2oc(/C=C/c3ccccc3)cc(=O)c2c(C)c1Cl
growth (SR leukemia): 78.3%
growth (RPMI-8226 leukemia): 94%
growth (OVCAR-8 ovarian): 100%
growth (OVCAR-5 ovarian): 104%
growth (OVCAR-4 ovarian): 99%
growth (SK-OV-3 ovarian): 96.3%
growth (IGROV1 ovarian): 109%
growth (OVCAR-3 ovarian): 108%
growth (HS 578T breast): 119%
growth (NCI/ADR-RES ovarian): 97.8%
growth (T-47D breast): 87%
growth (BT-549 breast): 101%
growth (MDA-MB-435 melanoma): 95.9%
growth (SW-620 colon): 100%
growth (MCF7 breast): 98%
growth (HCT-116 colon): 105%
growth (HCC-2998 colon): 106%
growth (KM12 colon): 109%

Oc1c(CN2CCC(N3CCOCC3)CC2)cc(Cc2cc(CN3CCC(N4CCOCC4)CC3)c(O)c3ncccc23)c2cccnc12
growth (SR leukemia): 20%
growth (RPMI-8226 leukemia): 34.8%
growth (OVCAR-8 ovarian): 19.6%
growth (OVCAR-5 ovarian): 47.3%
growth (OVCAR-4 ovarian): 15.4%
growth (SK-OV-3 ovarian): 0.924% (active)
growth (IGROV1 ovarian): 25%
growth (OVCAR-3 ovarian): 19.6%
growth (HS 578T breast): 58.9%
growth (NCI/ADR-RES ovarian): 40.7%
growth (T-47D breast): 21.5%
growth (BT-549 breast): 33.5%
growth (MDA-MB-435 melanoma): 20.3%
growth (SW-620 colon): 28.2%
growth (MCF7 breast): 5.06% (active)
growth (HCT-116 colon): 11.5%
growth (HCC-2998 colon): 0.162% (active)
growth (KM12 colon): 17.1%

CCN(CC)CCOc1ccc2ccc(=O)oc2c1
growth (SR leukemia): -3.51% (active)
growth (RPMI-8226 leukemia): -4.27% (active)
growth (OVCAR-8 ovarian): 98.8%
growth (OVCAR-5 ovarian): 96%
growth (OVCAR-4 ovarian): 101%
growth (SK-OV-3 ovarian): 92.9%
growth (IGROV1 ovarian): 109%
growth (OVCAR-3 ovarian): 115%
growth (HS 578T breast): 109%
growth (NCI/ADR-RES ovarian): 101%
growth (T-47D breast): 97.5%
growth (BT-549 breast): 102%
growth (MDA-MB-435 melanoma): 112%
growth (SW-620 colon): 101%
growth (MCF7 breast): 97.6%
growth (HCT-116 colon): 100%
growth (HCC-2998 colon): 90.5%
growth (KM12 colon): 103%

O=S(=O)(Nc1cc(Sc2nc3ccccc3s2)c(O)c2ccccc12)c1ccc2ccccc2c1
growth (SR leukemia): 100%
growth (RPMI-8226 leukemia): 88.5%
growth (OVCAR-8 ovarian): 75.3%
growth (OVCAR-5 ovarian): 111%
growth (OVCAR-4 ovarian): 77.8%
growth (SK-OV-3 ovarian): 101%
growth (IGROV1 ovarian): 101%
growth (OVCAR-3 ovarian): 82.6%
growth (HS 578T breast): 101%
growth (NCI/ADR-RES ovarian): 86.1%
growth (T-47D breast): 79.5%
growth (BT-549 breast): 105%
growth (MDA-MB-435 melanoma): 95.4%
growth (SW-620 colon): 108%
growth (MCF7 breast): 81.7%
growth (HCT-116 colon): 90.6%
growth (HCC-2998 colon): 109%
growth (KM12 colon): 92.6%

NS(=O)(=O)c1ccc(C(=O)N=Nc2c(O)[nH]c3ccc(Cl)cc23)cc1
growth (SR leukemia): 95.3%
growth (RPMI-8226 leukemia): 98.5%
growth (OVCAR-8 ovarian): 95%
growth (OVCAR-5 ovarian): 110%
growth (OVCAR-4 ovarian): 99.7%
growth (SK-OV-3 ovarian): 108%
growth (IGROV1 ovarian): 98.1%
growth (OVCAR-3 ovarian): 113%
growth (HS 578T breast): 99.5%
growth (NCI/ADR-RES ovarian): 102%
growth (T-47D breast): 97.2%
growth (BT-549 breast): 98.8%
growth (MDA-MB-435 melanoma): 105%
growth (SW-620 colon): 100%
growth (MCF7 breast): 89.2%
growth (HCT-116 colon): 99.4%
growth (HCC-2998 colon): 114%
growth (KM12 colon): 102%

Nc1ncnc2c1N=C(c1ccc(Cl)cc1)CC(c1cccc(Nc3ccnc4cc(Cl)ccc34)c1)N2 (stereo unspecified)
growth (SR leukemia): -12.6% (active)
growth (RPMI-8226 leukemia): -20.5% (active)
growth (OVCAR-8 ovarian): 77.9%
growth (OVCAR-5 ovarian): 111%
growth (OVCAR-4 ovarian): 70.7%
growth (SK-OV-3 ovarian): 80.5%
growth (IGROV1 ovarian): 66.7%
growth (OVCAR-3 ovarian): 80.6%
growth (HS 578T breast): 68.2%
growth (NCI/ADR-RES ovarian): 73.1%
growth (T-47D breast): 85.9%
growth (BT-549 breast): 78.5%
growth (MDA-MB-435 melanoma): 58%
growth (SW-620 colon): 72.2%
growth (MCF7 breast): 19.5%
growth (HCT-116 colon): 14.9%
growth (HCC-2998 colon): 70.4%
growth (KM12 colon): 56.1%

CSc1ccc2c3c(n(CCCn4ccnc4)c(=O)c2c1)-c1ccccc1C3=O
growth (SR leukemia): 3.2% (active)
growth (RPMI-8226 leukemia): 28.9%
growth (OVCAR-8 ovarian): 40.2%
growth (OVCAR-5 ovarian): 76.5%
growth (OVCAR-4 ovarian): 71.8%
growth (SK-OV-3 ovarian): 50.9%
growth (IGROV1 ovarian): 58.9%
growth (OVCAR-3 ovarian): 64.5%
growth (HS 578T breast): 91.4%
growth (NCI/ADR-RES ovarian): 35.4%
growth (T-47D breast): 15.9%
growth (BT-549 breast): 63.4%
growth (MDA-MB-435 melanoma): 64.6%
growth (SW-620 colon): 31.5%
growth (MCF7 breast): 9.87% (active)
growth (HCT-116 colon): 10.6%
growth (HCC-2998 colon): 75.9%
growth (KM12 colon): 45.4%

O=C(O)c1cn(C2CC2)c2cc(N3CCN(C(=O)N4CCOCC4)CC3)c(F)cc2c1=O
growth (SR leukemia): 116%
growth (RPMI-8226 leukemia): 108%
growth (OVCAR-8 ovarian): 104%
growth (OVCAR-5 ovarian): 104%
growth (OVCAR-4 ovarian): 106%
growth (SK-OV-3 ovarian): 100%
growth (IGROV1 ovarian): 94%
growth (OVCAR-3 ovarian): 109%
growth (HS 578T breast): 119%
growth (NCI/ADR-RES ovarian): 105%
growth (T-47D breast): 110%
growth (BT-549 breast): 95.7%
growth (MDA-MB-435 melanoma): 105%
growth (SW-620 colon): 112%
growth (MCF7 breast): 103%
growth (HCT-116 colon): 110%
growth (HCC-2998 colon): 107%
growth (KM12 colon): 104%

CC12OC(CC(O)C1O)n1c3ccccc3c3c4c(c5c6ccccc6n2c5c31)C(=O)N(CCN1CCCC1)C4=O (stereo unspecified)
growth (SR leukemia): 2.44% (active)
growth (RPMI-8226 leukemia): 1.17% (active)
growth (OVCAR-8 ovarian): 26.3%
growth (OVCAR-5 ovarian): 41.4%
growth (OVCAR-4 ovarian): 27.9%
growth (SK-OV-3 ovarian): 10.4%
growth (IGROV1 ovarian): 13.9%
growth (OVCAR-3 ovarian): 25.7%
growth (HS 578T breast): 41.1%
growth (NCI/ADR-RES ovarian): 46.4%
growth (T-47D breast): 21.9%
growth (BT-549 breast): 52.9%
growth (MDA-MB-435 melanoma): 30.4%
growth (SW-620 colon): 13.9%
growth (MCF7 breast): 2.15% (active)
growth (HCT-116 colon): 13.4%
growth (HCC-2998 colon): 13.3%
growth (KM12 colon): 27.9%

CC[C@@H](C(=O)[C@@H](C)[C@@H](O)[C@H](C)[C@@H]1O[C@@H]([C@@H](CC)C(=O)ONC(=O)c2ccccc2O)CC[C@@H]1C)C1O[C@]2(C=CC(=O)[C@]3(CC[C@@](C)([C@H]4CC[C@](O)(CC)[C@H](C)O4)O3)O2)[C@H](C)C[C@@H]1C (stereo partly specified)
growth (SR leukemia): 1.64% (active)
growth (RPMI-8226 leukemia): 24.6%
growth (OVCAR-8 ovarian): 54.9%
growth (OVCAR-5 ovarian): 47%
growth (OVCAR-4 ovarian): 53.3%
growth (SK-OV-3 ovarian): 120%
growth (IGROV1 ovarian): 58.8%
growth (OVCAR-3 ovarian): 5.93% (active)
growth (HS 578T breast): 43.9%
growth (NCI/ADR-RES ovarian): 48.7%
growth (T-47D breast): 12.4%
growth (BT-549 breast): 36.2%
growth (MDA-MB-435 melanoma): 63%
growth (SW-620 colon): 40.8%
growth (MCF7 breast): 17.8%
growth (HCT-116 colon): 36.7%
growth (HCC-2998 colon): 58.7%
growth (KM12 colon): 51.3%

Cc1c2cnccc2c(C)c2c1c1cc(CO)ccc1n2C
growth (SR leukemia): 8.41% (active)
growth (RPMI-8226 leukemia): -20.5% (active)
growth (OVCAR-8 ovarian): -13.8% (active)
growth (OVCAR-5 ovarian): -27.5% (active)
growth (OVCAR-4 ovarian): -56.2% (active)
growth (SK-OV-3 ovarian): -43.1% (active)
growth (IGROV1 ovarian): -36.4% (active)
growth (OVCAR-3 ovarian): -33.7% (active)
growth (HS 578T breast): -13.1% (active)
growth (NCI/ADR-RES ovarian): -24.6% (active)
growth (T-47D breast): -21.2% (active)
growth (BT-549 breast): -61.6% (active)
growth (MDA-MB-435 melanoma): -81.2% (active)
growth (SW-620 colon): 2.39% (active)
growth (MCF7 breast): -13.9% (active)
growth (HCT-116 colon): -7.64% (active)
growth (HCC-2998 colon): -65.4% (active)
growth (KM12 colon): 1.94% (active)
